Compound activity deposited in PubChem by The Scripps Research Institute Molecular Screening Center.
FBW7 act: human FBW7 E3 ligase activation, primary screen; Q969H0; AlphaScreen FBW7–phospho-cyclin E peptide binding, activator screen; normalized activity (activation), % at 26.1 µM; 650,000 tested, 0.13% active; AID 1259310; in the data active = normalized activity above about 1.9%;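 also: purified mutant Fbw7 with reduced substrate affinity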
MITF inh: human MITF inhibition, primary screen; AlphaScreen MITF homodimerization, bead proximity signal; AID 1259374; inhibition, % at 2.6 µM; O75030; 650,000 tested, 0.91% active; in the data active = inhibition above about 50%;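 also: 0% = vehicle wells with protein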
TEAD-YAP block: TEAD-YAP interaction inhibition. HEK-TIYL cells, TEAD-Gal4/YAP UAS-luciferase luminescence. inhibition, % at 9.12 µM. 640,000 tested, 1.4% active. AID 1259422; in the data active = inhibition above about 32%;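 also: 0% = median of test compound wells and 100% = reference inhibitor wells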
GPR151 activ: activators of human GPR151 | AID 1508602 | activation, % at 11.2 µM | PathHunter beta-arrestin GPR151 cells, luminescence | 650,000 tested, 1% active; in the data active = activation above about 4.9%;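 also: 0% = median of compound wells and 100% = cells with positive control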
Target sequence (Q8TDV0 whole entry, looked up): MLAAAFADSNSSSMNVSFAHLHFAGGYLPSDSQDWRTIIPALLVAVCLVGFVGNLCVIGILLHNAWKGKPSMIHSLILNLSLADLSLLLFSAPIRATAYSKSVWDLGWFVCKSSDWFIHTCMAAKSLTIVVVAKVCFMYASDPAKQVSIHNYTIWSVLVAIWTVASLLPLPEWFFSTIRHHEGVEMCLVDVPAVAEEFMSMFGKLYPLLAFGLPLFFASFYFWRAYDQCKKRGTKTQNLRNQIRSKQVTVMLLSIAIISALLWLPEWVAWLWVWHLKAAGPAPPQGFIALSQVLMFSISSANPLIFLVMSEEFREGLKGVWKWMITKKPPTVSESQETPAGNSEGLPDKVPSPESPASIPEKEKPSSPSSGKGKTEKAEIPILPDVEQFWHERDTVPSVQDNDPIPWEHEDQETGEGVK
GPR151 conf act: human GPR151 activation, confirmation screen. shares compounds with GPR151 activ. GPR151 PathHunter beta-arrestin cells, luminescence, 90 min; % of EA-reagent control over plate median. activation, % at 11.2 µM. 6,700 tested, under 10 active. AID 1508609;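 active = mean percent activation across replicates above the confirmation screen cutoff of 4.91%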
GPR119 ag: counter-screen for GPR151 activators: effect on human GPR119; shares compounds with GPR151 activ; GPR119 PathHunter beta-arrestin cells, luminescence, 90 min; 0 = compound-well median, 100 = enzyme-acceptor control; activation, % at 11.2 µM; 6,700 tested, 0.3% active; AID 1508611;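 active = mean percent activation in the counterscreen above 29.09%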;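 also: counterscreen on off-target GPR119 to flag nonselective hits from the GPR151 activator screen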
An asterisk follows results filed as active; ! = not confirmed by another sample. A selection: hits, their analogues and other compounds. The true share with any hit is near 3.4%.

How did CC(c1ccccc1)C1CC(=O)N(Cc2ccccc2)C1=O (configuration not stated) do in these assays?
FBW7 act: 0.0; MITF inh: -0.6; TEAD-YAP block: 3.9; GPR151 activ: 21.8*; GPR151 conf act: -1.2; GPR119 ag: 3.9

What do the screens show for `CC(C)n1cnc2c(NCc3ccccc3)nc(-c3ccc(C(=O)NC4CC4)cc3)nc21`?
FBW7 act: -0.1; MITF inh: -9.3; TEAD-YAP block: -16.8; GPR151 activ: 0.3

How did N#CC1=C(S)N(c2ccccc2)C(c2ccco2)NC1=O (configuration not stated) do in these assays?
FBW7 act: 0.0; MITF inh: -3.2; TEAD-YAP block: -5.4; GPR151 activ: -0.4

Results for NC(=O)C1CCN(Cc2cccc(Cl)c2)CC1 ?
FBW7 act: 0.4; MITF inh: 40.5; TEAD-YAP block: 6.7; GPR151 activ: 5.1*; GPR151 conf act: 1.0; GPR119 ag: 5.6

How did COc1cc2c(cc1/C=C1/NC(=O)N(c3cccc(Cl)c3)C1=O)OCO2 do in these assays?
FBW7 act: -0.1; MITF inh: 1.0; TEAD-YAP block: 11.2; GPR151 activ: 8.5*; GPR151 conf act: 0.3; GPR119 ag: 6.8

What do the screens show for `c1ccc(-c2nc(NCCN3CCOCC3)c3ncn(-c4ccccc4)c3n2)cc1`?
FBW7 act: 0.3; MITF inh: 16.1; TEAD-YAP block: 28.3; GPR151 activ: 0.4

How did Cc1ccc(-n2c3c(cc(C(=O)Nc4ccc(F)cc4)c2=O)C(=O)CCC3)cc1 do in these assays?
FBW7 act: 0.1; MITF inh: 12.5; TEAD-YAP block: -0.2; GPR151 activ: 5.5*; GPR151 conf act: -0.1; GPR119 ag: -2.5

How did CC(C)(C)c1nc2scc(-c3ccccc3)c2c(=O)o1 do in these assays?
FBW7 act: 0.0; MITF inh: 2.5; TEAD-YAP block: 0.5; GPR151 activ: 0.6

Results for O=C1CC(c2ccc(Cl)cc2)CC2=C1C(c1ccc3c(c1)OCO3)Nc1ccccc1N2 (configuration not stated) ?
FBW7 act: 0.6; MITF inh: 19.8; TEAD-YAP block: 8.2; GPR151 activ: -0.6

How did COCC(C)NC(=O)c1c(C)nc2ccccn12 (configuration not stated) do in these assays?
FBW7 act: 0.4; MITF inh: 8.5; TEAD-YAP block: -4.9; GPR151 activ: -0.6

How did C#C[C@]1(O)CC[C@H]2[C@@H]3CCc4cc(O)ccc4[C@H]3CC[C@@]21C do in these assays?
FBW7 act: 0.1; MITF inh: -4.7; GPR151 activ: 1.8

What do the screens show for `FC(F)(F)c1cccc(CNc2ncnc3nc(Nc4ccc(N5CCOCC5)cc4)[nH]c23)c1`?
FBW7 act: 0.1; MITF inh: 2.3; TEAD-YAP block: 6.7; GPR151 activ: 7.1*; GPR151 conf act: 0.2; GPR119 ag: -4.8

What do the screens show for `Cc1cc(C)cc(NC(=O)c2cc3ccccc3o2)c1`?
FBW7 act: 0.0; MITF inh: 2.0; TEAD-YAP block: -26.6; GPR151 activ: -0.6

What do the screens show for `OC1(c2ccc(Br)cc2)NN=C2CCCCCN21` (configuration not stated)?
FBW7 act: 0.1; MITF inh: 0.7; TEAD-YAP block: -4.2; GPR151 activ: -2.1

Results for O=C(NCCNC1CCCC1)c1ccco1 ?
FBW7 act: 0.9; MITF inh: 29.9; TEAD-YAP block: -1.6; GPR151 activ: -0.5

How did O=C(Nc1ccccc1)c1ccccc1Nc1ccnc(Nc2ccc(N3CCOCC3)cc2)c1 do in these assays?
FBW7 act: -0.5; MITF inh: 10.1; TEAD-YAP block: 8.5; GPR151 activ: 0.1

What do the screens show for `COc1ccc(S(=O)(=O)N2CCc3ccccc3C2)cc1I`?
FBW7 act: 0.2; MITF inh: 10.3; TEAD-YAP block: 9.0; GPR151 activ: 0.3

What do the screens show for `O=C1c2cccc([N+](=O)[O-])c2C(=O)N1c1ccc(Oc2ccc3ccccc3c2)cc1`?
FBW7 act: 0.1; MITF inh: 1.0; TEAD-YAP block: 14.2; GPR151 activ: -0.4

What do the screens show for `Cc1ccc(NC(=O)NCC2(O)CCCC2)cc1C`?
FBW7 act: -0.1; MITF inh: 12.2; TEAD-YAP block: -29.2; GPR151 activ: 7.5*; GPR151 conf act: 0.6; GPR119 ag: -3.4

How did CCOC(=O)N1CCN(C(=O)c2ccc(CN3CCC(Cc4ccccc4)CC3)cc2)CC1 do in these assays?
FBW7 act: -0.1; MITF inh: -7.6; TEAD-YAP block: 4.0; GPR151 activ: 4.9*; GPR151 conf act: 1.1; GPR119 ag: 14.6

Results for COc1ccc(C(=O)NCCC(c2ccccc2)c2ccccc2)cc1OC ?
FBW7 act: -0.1; MITF inh: 5.7; TEAD-YAP block: 1.8; GPR151 activ: 19.1*; GPR151 conf act: 0.2; GPR119 ag: -5.0

Results for COc1cc(Nc2nc(C)cc(NC3CC3)n2)cc(OC)c1OC ?
FBW7 act: -0.1; MITF inh: 3.2; TEAD-YAP block: 11.0; GPR151 activ: 5.9*; GPR151 conf act: 0.6; GPR119 ag: 0.9

What do the screens show for `CN1CCN(c2c(F)cc3c(=O)c(C(=O)O)cn(CCF)c3c2F)CC1`?
FBW7 act: 0.1; MITF inh: 17.1; TEAD-YAP block: 3.0; GPR151 activ: 6.3*!; GPR151 conf act: 0.3; GPR119 ag: 3.5

Results for CCOC(=O)CNC(=O)N1CCOc2ccccc21 ?
FBW7 act: -0.1; MITF inh: 7.2; TEAD-YAP block: -0.1; GPR151 activ: -3.0

Results for O=C(CC(c1ccccc1)c1ccccc1)NCCCN1CCOCC1 ?
FBW7 act: 0.5; MITF inh: 9.8; TEAD-YAP block: 13.5; GPR151 activ: 1.2

Results for COc1cc2nc(=S)n3[nH]c(CCn4c(C)nc5ccccc54)nc3c2cc1OC ?
FBW7 act: 0.2; MITF inh: 7.1; TEAD-YAP block: -2.5; GPR151 activ: 5.5*; GPR151 conf act: -0.3; GPR119 ag: -1.9

Results for COc1cccc(CN2CCN(C3CCN(Cc4ccccc4)CC3)CC2)c1 ?
FBW7 act: 0.0; MITF inh: 21.6; TEAD-YAP block: 14.8; GPR151 activ: 0.3

What do the screens show for `Cc1nc(C)c(-c2csc(Nc3ccc(F)cc3)n2)s1`?
FBW7 act: 0.4; MITF inh: 8.1; TEAD-YAP block: -42.9; GPR151 activ: -0.6
